Compound activity from PubChem BioAssay.
Compounds with a hit are over-represented: about 4.7% of the library has one in this group of screens.
tim23-1 inh – growth inhibitors of tim23-1 mutant yeast | AID 463212 | S. cerevisiae tim23-1 growth, BacTiter-Glo luminescence, 24 h | inhibition, % at 20 µM | 1.3% of 330,000 active;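 active means growth inhibition of the mutant yeast at or above 50%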;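 further: temperature-sensitive mutant grown at 25 °C; plate controls were DMSO-treated mutant yeast for no effect and medium wells lacking yeast for full effect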
tim10-1 inh – growth inhibitors of tim10-1 mutant yeast | S. cerevisiae tim10-1 ts strain growth, BacTiter-Glo, 24 h | inhibition, % at 20 µM | 2.2% of 330,000 active;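 active means inhibition of at least 40%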;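 further: mutant grown at 25 °C; 0% = DMSO wells with yeast and 100% = wells holding no yeast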
TIM10 inh – growth inhibitors of TIM10 yeast strain; S. cerevisiae TIM10 strain growth, BacTiter-Glo luminescence, 24 h; inhibition, % at 10 µM; 1.4% of 330,000 active; AID 463195;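 active means inhibition of 40% or more at the single tested concentration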;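 further: wild-type TIM10 isogenic control strain grown at permissive 25 °C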
SKKanGAS inh – SKKanGAS growth inhibition | AID 1662 | S. pyogenes SKKanGAS, kanamycin growth, BacTiter-Glo, 6 h | inhibition, % at 7.5 µM | 1.3% of 300,000 active;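 active means mean replicate score, as percent of positive control median, at least 50; inconclusive means mean below 50 but one replicate at or above 50; inactive means mean and every replicate below 50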;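 further: strain carries kanamycin resistance gene driven by streptokinase promoter and grows in 40 µg/ml kanamycin; loss of luminescence reflects streptokinase promoter inhibition or plain growth inhibition; 0% = median of DMSO wells and 100% = positive control at its reference dose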
Calb FLC – C. albicans growth modulation with fluconazole | C. albicans CaCi-2 (fluconazole-resistant clinical isolate) + fluconazole, Alamar Blue growth, 48 h | growth inhibition, % (no concentration beside the values) | 0.57% of 300,000 active | AID 1979;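 active means growth inhibition above about 58% in most replicates, limit read from the data, passing the limit was not always enough; inconclusive means exactly half the replicates above a set limit; inactive means most replicates below a set limit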;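 further: all wells also contain fluconazole at 8 µg/ml as a sub-toxic cotreatment; 0% = median of DMSO wells and 100% = median of geldanamycin control wells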
PfHsp90 yeast 2 – inhibits growth of yeast expressing Plasmodium falciparum Hsp90; S. cerevisiae expressing PfHsp90, BacTiter-Glo ATP, 48 h; yeast lacking PDR1 and PDR3 efflux regulators; inhibition, % at 9.4 µM; 0.32% of 310,000 active;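 active means every replicate shows inhibition above about 80%, whatever the replicate mean, limit read from the data; inconclusive means mean inhibition reaches the set limit but some replicate falls short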;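 further: 0% = DMSO neutral controls and 100% = 20 µM radicicol positive controls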
tim10-1 confirm – tim10-1 yeast growth inhibition, confirmed. AID 463213. 56% of 7,400 active. shares compounds with tim10-1 inh. inhibition, % at 20 µM. S. cerevisiae tim10-1 ts strain growth, BacTiter-Glo, 24 h;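 active means inhibition of yeast growth at or above a set limit in either of two repeat tests at 20 µM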;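 further: tim10-1 mutant grown at permissive 25 °C to find synthetic lethal compounds; 0% = DMSO yeast wells and 100% = medium wells without yeast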
* hit, by the source's call; ? = inconclusive; nt = not tested or not shown.

SMILES	tim23-1 inh	tim10-1 inh	TIM10 inh	SKKanGAS inh	Calb FLC	PfHsp90 yeast 2	tim10-1 confirm
CCn1c(SCc2nc3ccccc3c(=O)[nH]2)nc2ccccc21	21	44*	12	9	47	2	24
CCOC(=O)n1c(=O)n(Cc2ccccc2Cl)c2ccccc21	48	43*	20	2	-6	-16	33*
CCCC(=O)c1ccc(N2CCOCC2)c(F)c1	14	-8	-8	-4	9	-9	nt
CCNC(=S)N/N=C/c1cccc(/C=N/NC(=S)NCC)c1	-8	-18	-2	-6	2	-17	nt
Cc1ccn2cc(-c3cccc(S(=O)(=O)N4CCCC4)c3)nc2c1	27	50*	9	1	36	-50	-7
C/C(=N\Nc1ccc(C(=O)O)cc1)c1ccc(Cl)s1	5	-7	-26	nt	3	10	nt
N=c1n(Cc2ccccc2)c2ccccc2n1CC(O)COc1ccc(Cl)cc1Cl (stereo not given)	7	40*	18	nt	?	-24	-1
O=C(CCN1C(=O)/C(=C/c2ccccc2Cl)SC1=S)NNC(=O)c1cccnc1	25	-1	2	7	6	-15	nt
N#CCC(=O)N/N=C/c1cc(-c2ccccc2)n(-c2ccc(Cl)cc2)c1-c1ccccc1	7	16	16	32	4	nt	nt
Cc1cc(C)cc(C(=O)N(CCc2ccccc2)C2CC3CCC(C2)N3C)c1 (stereo not given)	-17	-8	-9	1	-3	5	nt
CCOC(=O)N1C(=O)[C@@](c2ccc(Cl)cc2)(C(C)C)N1C(=O)OCC	-16	44*	-10	3	-5	-16	45*
N#Cc1ccc(Cn2ccnc2C(=O)Nc2ccccc2)cc1	2	57*	26	-1	20	-5	27
COc1ccc(-n2nnnc2-c2cccc(OC)c2)cc1	1	44*	-7	0	-2	-4	13
N#C/C(=C\c1ccc(O)c(Br)c1)C(=O)NCc1ccccc1	28	47*	19	4	62	-40	17
O=C1CC(c2ccccc2Cl)CC(O)=C1C=Nc1ccccc1 (stereo not given)	49	44*	26	2	-13	-19	41*
O=C(O)CN1C(=O)/C(=C\c2cc(Br)ccc2OCc2ccc(F)cc2)SC1=S	33	14	23	?	2	-11	nt
CC(C)(C)OC(=O)N1CCCC(C(=O)Nc2ccc(C(=O)NCc3ccccc3)cc2)C1 (stereo not given)	nt	nt	nt	nt	nt	-2	nt
CC(Oc1ccccc1F)C(=O)NNC(=O)c1ccc(F)c(S(=O)(=O)N2CCOCC2)c1 (stereo not given)	5	17	4	10	12	-3	nt
CCSc1nnc2ccc(-c3ccc(C)cc3)nn12	38	45*	-5	0	-4	-14	24
O=C(NC(=S)NNC(=O)c1ccccc1[N+](=O)[O-])c1ccc(Br)cc1	49	41*	36	63*	10	13	44*
Cc1cccc(-n2c(C)cc(C(=S)N3CCOCC3)c2C)c1C	34	44*	15	2	-2	7	24
CC(CC(=O)Nc1ncc([N+](=O)[O-])s1)c1ccccc1 (stereo not given)	40	43*	30	nt	92*	nt	52*
N#CC1(NC(=O)CSc2nnc(-c3ccccc3F)o2)CCCCC1	7	2	3	-7	3	2	nt
CCCN(CC(=O)Nc1ccccc1C)C(=O)CCCNC(=O)c1ccc(Cl)cc1	-9	18	14	nt	nt	nt	nt
COc1cc(Br)ccc1C1CC(=O)C(C)C(c2ccc(Br)cc2OC)N1 (stereo not given)	26	53*	20	32	nt	23	10
SMILES	tim23-1 inh	tim10-1 inh	TIM10 inh	SKKanGAS inh	Calb FLC	PfHsp90 yeast 2	tim10-1 confirm
COc1cccc(NC(=O)CN(C)C(=O)c2ccc3c(c2)C(=O)N(CCC(C)C)C3=O)c1	23	10	8	nt	nt	nt	nt
O=C(CCC(=O)c1cccs1)NCc1cccc(Cl)c1	4	12	10	2	-2	5	nt
O=C(COc1ccccc1)Nc1nnc(-c2ccc(Cl)cc2)o1	25	19	11	44	1	-37	nt
O=S(=O)(Nc1cc(Sc2ncn[nH]2)c(O)c2ccccc12)c1ccccc1	48	50*	30	nt	nt	0	27
COc1cccc(/C=N/Nc2nc(Nc3ccccc3)nc(-n3nc(C)cc3C)n2)c1O	42	45*	14	98*	5	nt	27
COc1cccc(C(=O)NC2C(=O)N3C(C(=O)O)=C(COC(C)=O)CSC23)c1 (stereo not given)	2	7	2	nt	nt	15	nt
Cc1ccc(-n2c(-c3ccccc3)c[n+]3c2CCc2ccccc2-3)c(C)c1	18	43*	32	nt	102*	nt	28
COc1ccccc1-n1cc(-c2ccccc2)c2c(=S)nc[nH]c21	41	48*	31	5	-7	-38	14
COc1ccccc1-c1nn2c(C3COc4ccccc4O3)nnc2s1 (stereo not given)	46	46*	35	24	10	nt	48*
CC(=O)c1sc2nc(-c3cccs3)ccc2c1N	25	35	16	-16	3	-24	nt
CCOC(=O)c1ccc(Oc2cn[nH]c2-c2ccc(O)cc2O)cc1	17	22	1	46	0	-6	nt
O=C(c1ccc2c3n(nc2c1)-c1ccccc1CO3)N1CCCCC1	49	51*	33	51*	-11	34	48*
CCOc1ccc(S(=O)(=O)NCCC(=O)NC2CCCCC2)cc1	-7	-8	1	-1	-4	-13	nt
CCCCCCCCCCOC(=O)Cn1c(COc2ccccc2OC)[n+](C)c2ccccc21	23	46*	33	75*	-12	-31	65*
CC(=O)c1ccc(NC(=O)C2CCN(S(=O)(=O)c3cccc4cccnc34)CC2)cc1	37	41*	18	0	1	7	29
Cc1cc(C)c(C(=O)NC2CC(C)(C)Cc3c2cnn3-c2ccccc2)o1 (stereo not given)	42	45*	20	1	-4	22	24
Cn1c(=O)c(C(=O)NCCCc2ccccc2)c(O)c2ccccc21	1	-18	-21	-6	2	32	nt
CC(C)(C)c1ccc(C(=O)N2CCC(C(=O)c3ccccc3)CC2)cc1	40	35	22	4	44	-7	nt
Cc1ccccc1NC(=O)c1ccc2c(O)c(S(=O)(=O)c3ccccc3)c(=O)[nH]c2c1	6	17	20	5	-10	-20	nt
OC1CCN(c2c3c(nc4cc(-c5ccc(F)cc5)nn24)CCC3)CC1	25	45*	28	2	-2	-2	31
